The list is not random: actives were taken first. Their share in the collection is about 2.1%.
Measles CPE – protection of cells from measles virus; 140,000 compounds, 1.5% hits; protection (pct of control), % at 4 µM; Measles virus-infected cells, CPE protection, absorbance; in the data active = protection mostly above about 24%, no sharp cut-off; inactive = mostly below about 26%
IL1B cytotox – HUVEC cytotoxicity counter-screen, IL-1B stimulated; cell count reduction, % at 2 µM; AID 845; HUVEC cell count loss, Hoechst imaging; 94,000 compounds, 0.41% hits;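 active = cell count reduction more than 3 SD above the screen-wide mean, cut at about 70% in these data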
IL1B NFkB pot – enhances IL-1B driven NFkB nuclear translocation | activation, % at 2 µM | 94,000 compounds, 0.3% hits | HUVEC IL-1B NFkB p65 nuclear translocation imaging;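 active = activation above 40%, about the mean plus 3 SD, also judged a hit on visual image review; inconclusive = activation above 40% but not a hit on visual review; inactive = activation not above 40% and no visual hit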;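 note: percent activation is computed from the nuclear over cytoplasmic p65 intensity ratio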
NFkB transloc inh – blocks IL-1B driven NFkB nuclear translocation in HUVEC cells | HUVEC IL-1B NFkB p65 nuclear translocation imaging | inhibition, % at 2 µM | 94,000 compounds, 0.43% hits | AID 796;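 active = inhibition above about 30% together with a positive call from visual inspection of the well image, limit read from the data; inconclusive = inhibition above a set limit but visual check negative; inactive = inhibition not above a set limit, visual check negative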;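 note: nuclear over cytoplasmic p65 intensity ratio measured by imaging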
Large screens that a line does not name were inactive.

CCNS(=O)(=O)c1ccc(NC(=O)c2cc(C(F)(F)F)nn2C)cc1	Measles CPE 101
O=C(OCn1ncc(Br)c(Br)c1=O)c1c(F)cccc1F	NFkB transloc inh 89
Cn1c(Cn2nnc3ccccc32)nnc1SCC(N)=O	none
C/C(CCN1CCCCc2nc(C)c(C)cc21)=N\O[C@@H](C)CN1CCCCc2nc(C)c(C)cc21	none (no result: IL1B cytotox, IL1B NFkB pot, NFkB transloc inh)
Cc1oc(-c2ccccc2Cl)nc1CSCC(=O)N1CCCC1	Measles CPE 44
O=C(O)CC(NC(=O)c1sc2ccccc2c1Cl)c1ccc(F)cc1 (stereo not given)	none (no result: IL1B cytotox, IL1B NFkB pot, NFkB transloc inh)
Cc1ccc(S(=O)(=O)Cn2nnnc2CN2CCN(C(=O)c3ccco3)CC2)cc1	none
COc1ccc(O[C@H]2C=C[C@@H](c3ccccc3)O[C@@H]2CO/N=C(\C)CCN2CCCCc3nc(C)c(C)cc32)cc1	Measles CPE 23 (no result: IL1B cytotox, IL1B NFkB pot, NFkB transloc inh)
Cc1c(NC(=S)Nc2ccccc2C(F)(F)F)cccc1[N+](=O)[O-]	Measles CPE 41.4 (no result: IL1B cytotox, IL1B NFkB pot, NFkB transloc inh)
Cc1cc(N2C(=O)C3C4CC(C(Br)C4Br)C3C2=O)no1 (stereo not given)	Measles CPE 31.6 (no result: IL1B cytotox, IL1B NFkB pot, NFkB transloc inh)
COc1cccc(CNC(=O)C2CCN(Cc3cnn(-c4ccccc4)c3-n3cccc3)CC2)c1	IL1B NFkB pot 63.0
CCCCn1c(SCC(=O)Nc2nnc(CC)s2)nc2ccccc2c1=O	Measles CPE 32.5 (no result: IL1B cytotox, IL1B NFkB pot, NFkB transloc inh)
Cc1nn(-c2ccccc2)c(/N=C/c2ccccc2O)c1-c1ccccc1	none (no result: IL1B cytotox, IL1B NFkB pot, NFkB transloc inh)
O=S(=O)(Nc1ccc(Cl)c(C(F)(F)F)c1)c1cnc[nH]1	none (no result: IL1B cytotox, IL1B NFkB pot, NFkB transloc inh)
COc1ccc(/C=C(\NC(=O)c2ccccc2)C(=O)N/N=C/c2ccncc2)cc1	none
Cn1c(-c2ccc(N)cc2)nc2ccccc21	Measles CPE 22
O=C(NCc1ccc2c(c1)OCO2)C1CC(=O)N(c2ccc(O)cc2)C1 (stereo not given)	none
O=C(CSc1nnnn1C1CCCCC1)NCc1cccc(C(=O)O)c1	none
O=C1CCC(=O)N1c1ccc(CSc2nnnn2C2CCCCC2)cc1	Measles CPE 19.4
CCOc1nc(NC(=O)NC(=O)c2ccccc2)nc(-c2ccccc2)n1	none (no result: IL1B cytotox, IL1B NFkB pot, NFkB transloc inh)
Cc1noc(C)c1S(=O)(=O)N1CCC(C(=O)N2CCN(C3CCCC3)CC2)CC1	Measles CPE 43
Oc1ccc(C=Nc2ccccc2-c2nc3ccccc3[nH]2)c(O)c1	none (no result: IL1B cytotox, IL1B NFkB pot, NFkB transloc inh)
CC(C)(C)c1ccc(CN2C3=NCCCN3c3ccccc32)cc1	IL1B cytotox 75
c1ccc(Cn2cnc3ccccc32)cc1	IL1B cytotox 95
CCCN1CCN(CCCNC(=O)c2cc3c(=O)n(C)c4ccccc4c3n2C)CC1	NFkB transloc inh 90
COC(=O)Cc1ccc(NC(=S)N2CCN(c3ccc(OC)cc3)CC2)cc1	Measles CPE 34 (no result: IL1B cytotox, IL1B NFkB pot, NFkB transloc inh)
O=C(N/N=C/c1cccc(C(F)(F)F)c1)c1cc2c(s1)-c1ccccc1CC2	none
CCOC(=O)c1cnc(SCC(=O)Nc2sc(C)c(C)c2C#N)nc1N	none
c1cnc(SCCOc2ccc3c(c2)CCC3)nc1	none
CCOC(=O)CCCNC(=O)COC(=O)[C@@H]1CCCN1S(=O)(=O)c1ccc(Cl)cc1	none (no result: IL1B cytotox, IL1B NFkB pot, NFkB transloc inh)
Cn1nc(-c2ccc(OCC(=O)NCC3CCCO3)cc2)c2ccccc2c1=O (stereo not given)	none
CCOC(=O)c1ccc(Nc2nc(=O)c3cccnc3s2)cc1	Measles CPE 71
O=C(c1ccc2snnc2c1)N1CCN(c2ccccc2)CC1	none
CCN(CC)c1ccc2cc(C(C)=O)c(=O)oc2c1	Measles CPE 43.4
CCSc1nnc(NC(=O)COc2ccc3ccccc3c2)s1	none
CC(C)(C)C(=O)N=C1SC2CS(=O)(=O)CC2N1c1ccc2c(c1)OCO2 (stereo not given)	none
COc1ccc(-c2nc(C#N)c(NC(C)c3ccccc3)o2)cc1OC (stereo not given)	none
COc1ccc(-c2cc(C(F)(F)F)nc(-n3cc(Cl)cn3)n2)cc1	none
Cc1ccc(S(=O)(=O)N(C)CC(O)Cn2c3ccccc3c3ccccc32)cc1 (stereo not given)	Measles CPE 39
O=c1oc2ccccc2c2c1ncn2-c1ccccc1	none
CCOCCCNc1nc2ccccc2[nH]1	Measles CPE 45.6
Cc1oc(C(C)(C)C)cc1C(=O)N1CCCC1C(=O)O (stereo not given)	Measles CPE 26
COc1cc(C(=O)Nc2ccc(NC(=O)c3ccco3)nc2)cc(OC)c1OC	none
CC(C)CCNC(=O)CCCOc1ccccc1	Measles CPE 45
COc1ccc(-n2c(C)cc(C(=O)Cn3c(NCCO)nc4ccccc43)c2C)cc1	IL1B NFkB pot 41
COc1ccc(N/C=C\C(=O)c2ccc3c(c2)OCO3)cc1	none
CCCc1cc(=O)[nH]c(SCC(=O)N2CCN(S(=O)(=O)c3ccc(C)cc3)C2)n1	none
O=S1(=O)CCC(NC(=S)NCCNC(=S)NC2CCS(=O)(=O)C2)C1 (stereo not given)	Measles CPE 28 (no result: IL1B cytotox, IL1B NFkB pot, NFkB transloc inh)
COc1cc2cc(CN(Cc3cccs3)C(=S)Nc3cccc(C)c3)c(=O)[nH]c2cc1OC	none (no result: IL1B cytotox, IL1B NFkB pot, NFkB transloc inh)
Cc1cc(NCCOCCO)n2ncc(-c3ccc(Cl)cc3)c2n1	IL1B cytotox 90.9
CCOC(=O)c1nnn(-c2nonc2N)c1CSc1ccccn1	none
Cc1cccc(OCC(=O)Nc2cccc(C(=O)Nc3ccccc3C(=O)O)c2)c1	none (no result: IL1B cytotox, IL1B NFkB pot, NFkB transloc inh)
Clc1ccc(C2=CSC3=NCCN23)cc1Cl	Measles CPE 54.5
CCC(C)(C)n1nnnc1C(c1ccc(OC)c(OC)c1)N1CCN(c2ccc(OC)cc2)CC1 (stereo not given)	Measles CPE 59
O=C(c1ccc(CN2CCOCC2)cc1)N1CCN(Cc2ccccc2)CC1	Measles CPE 44
COCCn1nnnc1C(C(C)C)N1CCN(C(=O)c2ccco2)CC1 (stereo not given)	IL1B cytotox 87.7
CCOc1ccc(NC(=O)CSc2nnc(C(C)C)n2CC)cc1	IL1B cytotox 94.7, IL1B NFkB pot inconclusive
CC(=O)Nc1ccc(C(=O)CSc2nnc(Cn3nnc4ccccc43)n2C)cc1	NFkB transloc inh 78
Cc1cccc(N2CCN(C(=O)c3ccc(CS(=O)(=O)c4ccccc4C)o3)CC2C)c1 (stereo not given)	IL1B NFkB pot 49
Cn1cc(S(=O)(=O)Nc2ccc(Br)cc2F)c(=O)n(C)c1=O	Measles CPE 60.9
CCOc1ccc(N/C=C\C(=O)c2ccc3c(c2)OCO3)cc1	Measles CPE 42
CC(=O)/C(C#N)=C1\NC(=O)C(Cc2ccccc2Cl)S1 (stereo not given)	Measles CPE 37.6
C=CCn1c(SCC(=O)N2CCOCC2)nc2sc3c(c2c1=O)CCCC3	none
COc1ccc(/C=N/NC(=O)c2nn(-c3ccc(Cl)cc3)c(=O)c3c(N)scc23)cc1	none
COc1cccc(NC(=O)OCCN2CCN(Cc3ccccc3)CCC2=O)c1	none (no result: IL1B cytotox, IL1B NFkB pot, NFkB transloc inh)
Cc1ccc2c(c1)NC(=O)C(CC(=O)N(C)Cc1ccccc1)O2 (stereo not given)	none
C=CCOC(=O)CCC(=O)Nc1cccc2ccccc12	none (no result: IL1B cytotox, IL1B NFkB pot, NFkB transloc inh)
O=P(O)(CCc1ccncc1)CN1CCCCC1	none
COc1ccc(N2C(=O)CC(NCc3ccc(F)cc3)C2=O)cc1 (stereo not given)	none
Cc1ccc(Cn2nnnc2CN2CCC(O)(c3ccccc3F)CC2)cc1	none (no result: IL1B cytotox, IL1B NFkB pot, NFkB transloc inh)

Compound activity from PubChem.
